Source: ChEMBL document CHEMBL4513216, “Probing the Open Global Health Chemical Diversity Library for Multistage-Active Starting Points for Next-Generation Antimalarials” (ACS Infect Dis, 2020)
About 8,600 (12%) of roughly 69,000 compounds showed an effect of 50% or more. The full list was thinned out, with strong results kept by preference.

What follows are compounds tested on Plasmodium berghei (assay: Screen against P. berghei liver stage (PbLuc), transformed with Luciferase, at 10uM). Conditions: tested at 10 uM.
Assay type: functional, HepG2
Work on `Cc1cnc(NCCCN2CCCCC2CO)nc1` (stereo not given) yielded an INHIBITION of 20.8%.
`Cc1nnc(NC(=O)CCc2c(C)nn3cnnc3c2C)s1` gave an INHIBITION of 16.6%.
`CC(C)c1nn(C)c(N(C)C)c1CNC1CCN(C2CC2)CC1` gave an INHIBITION of 12.8%.
In the case of `Cc1ccc2c(c1)C1(CC2)CCN(c2nncs2)CC1`, the INHIBITION is reported as 56.8%.
`CNC(=O)[C@H]1CC[C@@H]2[C@@H](CCN2CCOCc2ccccc2)O1` was tested, and the INHIBITION was 45.7%.
For `CCCc1cnc(C)nc1N1CCC(Cc2ccc(CO)cc2)C1` (stereo not given), the INHIBITION was 75%.
Compound `COCCN1CC(C(=O)N(CCN(C)C)Cc2ccc(C)s2)CC1=O` (stereo not given) has an INHIBITION of 38.3%.
`c1nc(C2CCCCO2)ncc1CN1CCOCC1` (stereo not given) showed an INHIBITION of 0.696%.
With `O=C(c1ccno1)N1CCOC[C@H](Oc2ccccc2)C1` the INHIBITION was 25.3%.
`COCC(=O)N1CCC2(CC1)CC(OC)c1ccc(F)cc12` (stereo not given) gave an INHIBITION of 42.1%.
For `Cc1cnc2n(c1=O)CC(C(=O)NC1CC1)CS2` (stereo not given), the INHIBITION was -14.6%.
In the case of `Cc1ccccc1CNC(=O)c1ccccc1-n1cc(CN)cn1`, the INHIBITION is reported as 20.8%.
For `Cn1ccnc1CNCCNc1ncc(Cl)cc1Cl`, the INHIBITION was 1.51%.
With `CCN(CC1=CCN(C)CC1)C(=O)CCOC` the INHIBITION was 29.5%.
`O=C(c1cc(F)cc2[nH]cnc12)N1CCCC1Cn1cccn1` (stereo not given) gave an INHIBITION of 39.7%.
`CC1(C)Cc2ccccc2-c2nc(NCCO)[nH]c(=O)c21` was tested, and the INHIBITION was -4.74%.
For `CCN1C[C@H]2C3(CCN(C(=O)NC(C)C)CC3)CC[C@@]2(C(=O)N(C)C)C1`, the INHIBITION was 28.5%.
Compound `COc1ccccc1N1CCC(CNCc2ccc(C#N)cc2)C1` (stereo not given) has an INHIBITION of 40.9%.
`COCC(=O)NCC1(COc2cccnc2)C[C@@H](O)[C@@H](O)C1` (stereo not given in full) was tested, and the INHIBITION was 57.4%.
Work on `CC(C)CC(=O)N1CC[C@H]2N(C)CC[C@@]2(C(=O)Nc2ccccc2)CC1` yielded an INHIBITION of 42.5%.
With `COc1ccccc1NC(=O)c1cc2c([nH]c1=O)CCCC2=O` the INHIBITION was -15.9%.
`CC(C)n1ccc(C(=O)N2CCCC(n3cncn3)C2)n1` (stereo not given) gave an INHIBITION of 31.9%.
Work on `COc1ccc(C(N)=O)cc1NCc1nc(-c2cccs2)oc1C` yielded an INHIBITION of 68%.
Compound `CN(C)S(=O)(=O)N1C[C@H]2CC[C@@H](C1)N(Cc1ccc3c(c1)OCCO3)C2` has an INHIBITION of 20.6%.
`Cc1ccccc1OCCN(C)C(=O)NC(C)c1nncn1C` (stereo not given) gave an INHIBITION of 35.9%.
Compound `Cc1n[nH]c(C2CN(CCc3cccs3)CCO2)n1` (stereo not given) has an INHIBITION of 35.3%.
For `Nc1cc(-c2c[nH]nc2C2CCCN2S(=O)(=O)c2ccccc2)ccn1` (stereo not given), the INHIBITION was 39.1%.
With `CC1NC(=O)COC12CCN(C(=O)Cc1ccsc1)CC2` (stereo not given) the INHIBITION was -28.6%.
Work on `CCOC(=O)N1CC(=O)N(Cc2ccc(OC)cc2)CC(O)C1` (stereo not given) yielded an INHIBITION of 68.4%.
`COC(=O)c1ccc(C(=O)NCC(O)c2cccn2C)cc1` (stereo not given) showed an INHIBITION of -52.5%.
In the case of `Cn1cc2ncn(CCNc3cccnc3)c(=O)c2n1`, the INHIBITION is reported as 31.6%.
For `O=C(C1CCOC1)N1CCC2(CC1)COCCN(Cc1ccncc1)C2` (stereo not given), the INHIBITION was 1.94%.
`c1coc(CNCC2Cn3nncc3CO2)c1` (stereo not given) gave an INHIBITION of 62.9%.
`CN(C)Cc1nc(C2(NC(=O)Nc3ccccc3)CCCC2)no1` was tested, and the INHIBITION was -20.1%.
Compound `CC(C)(C)NC(=O)CN1CCNCC1` has an INHIBITION of -30%.
`CC(C)(C)c1cc(NC(=O)CN2CCCC2Cn2cncn2)on1` (stereo not given) showed an INHIBITION of 9.41%.
`O=C(c1ccc2c(c1)[nH]c(=O)n2C1CCCC1)N1CCSCC1` showed an INHIBITION of -6.72%.
Compound `CCc1c(C(=O)N2CC(C)OC(C)(C)C2)cnn1-c1ccccn1` (stereo not given) has an INHIBITION of 2.97%.
In the case of `Cc1cc(C)n(CC(C)CNC(=O)[C@@H](C)NC(=O)OC(C)(C)C)n1` (stereo not given in full), the INHIBITION is reported as -45.8%.
`CN(C)[C@@H]1CCN(S(=O)(=O)c2cn(C)cn2)[C@H]1Cc1cccnc1` was tested, and the INHIBITION was 33%.
`O=C(c1ccc2c(c1)CCO2)N1CCN(c2cnccn2)CC1` showed an INHIBITION of -32%.
With `Cc1ncc2c(n1)CCN(Cc1nc(Cc3ccccc3)no1)C2` the INHIBITION was -154%.
`Cc1noc(C)c1C(=O)NCC(C)N1CCc2ccccc21` (stereo not given) gave an INHIBITION of 13.6%.
With `Cc1nc(C2CCCN2CCCS(N)(=O)=O)no1` (stereo not given) the INHIBITION was 22.5%.
For `CC(C)=CCN1CCN(Cc2cc(C)c(O)c(C)c2)CC1CCO` (stereo not given), the INHIBITION was 51.3%.
Work on `CCc1ccc(NC(=O)C2OC(c3cccs3)=NN2C(C)=O)cc1` (stereo not given) yielded an INHIBITION of 52.1%.
In the case of `CC(NC(=O)c1cccc[n+]1[O-])C1CC1` (stereo not given), the INHIBITION is reported as 9%.
Compound `O=C(C1CCCN(c2nc3ccccc3cc2CO)C1)N1CCCC1` (stereo not given) has an INHIBITION of 61.9%.
In the case of `COCCCSc1ccc(NC(=O)Nc2cn[nH]c2)cc1`, the INHIBITION is reported as 41.2%.
Compound `COc1cc(CC2CC(C(N)=O)=NO2)cc2c1OCO2` (stereo not given) has an INHIBITION of 16.3%.
With `CCN(CC)C(=O)c1ccc(Cl)c(NC(=O)c2cc(C(C)C)on2)c1` the INHIBITION was 43%.
`CCC[C@H]1CN(S(C)(=O)=O)C[C@@H]1NC(=O)COC(C)C` showed an INHIBITION of 34.9%.
Work on `O=C(Nc1nc2c(s1)CN(S(=O)(=O)C1CC1)CC2)c1ccc(Cl)s1` yielded an INHIBITION of 73.3%.
Work on `Cc1csc(CCNC(=O)N2CCC(n3cccc3)CC2)n1` yielded an INHIBITION of -6.04%.
With `Cn1nc(CNC(=O)CC#N)c2c1CN(CC1CC1)CC2` the INHIBITION was 16.9%.
